Calls of active or inactive are those of the source. The calls were made as follows: active = hit-call score of the fitted dose curve at least 0.9, where 1 is the maximum; inactive = score below 0.9.
Test: CCTE_Simmons_MITO_max_resp_rate: CCTE's HepG2 Seahorse XF Respirometric Screening Assay at Maximal Respiratory State [uncoupled], Simmons Lab (AID 2284002)
Conditions: actives raise or lower the signal
Experimental: CCTE_Simmons_MITO is cell-based, respirometric assay using HepG2 cells and a Seahorse XF Analyzer to measure oxygen consumption rates over four temporal phases spanning a total of 72 minutes: pre-injection (pre-treatment), basal (following test compound injection), maximal (following FCCP uncoupler injection), and inhibited (following rotenone/antimycin A injection)CCTE_Simmons_MITO_max_resp_rate is one of 4 assay components calculated from the CCTE_Simmons_MITO assay. It is designed to make measurements of maximal respiration using a form of respirometric reporter, as detected with […] signals by Seahorse XF96 technology. Data from the assay component CCTE_Simmons_MITO_max_resp_rate was analyzed at the endpoint, CCTE_Simmons_MITO_max_resp_rate_OCR, with bidirectional fitting relative to DMSO as the negative control and baseline of activity. Using a type of respirometric reporter, measures of maximal respiration for gain or loss-of-signal activity can be used to understand cellular oxygen consumption as it relates to cellular respiration. To generalize the intended target to other relatable targets, this assay endpoint is annotated to the mitochondria intended target family, where the subfamily is respiration.
Test chemicals were administered as a titrated series of 7 concentrations from 125 nM up to 100 uM [final] prior to kinetic endpoint detection at 6 minute intervals [3 min mix followed by 3 minutes measure] for 72 minutes. Three biological replicates of technical singles were run for every chemical concentration tested. Dimethylsulfoxide [DMSO] was used as the vehicle control. The electron transport chain inhibitor fenpyroximate was used as the positive control for decreased basal respiration and was administered as a titrated series of 6 concentrations from 250 nM up to 2.75 uM [final] with technical triplicates for the top concentration only. The uncoupler 2,4-dintirophenol was used as the positive control for increased basal respiration and was administered as a titrated series of 6 concentrations from 938 nM up to 40 uM [final] with technical triplicates for the top concentration only. A Seahorse XF Analzyer is required to measure the response.
For `CC[C@H](c1ccc(O)cc1)[C@@H](CC)c1ccc(O)cc1`, the AC50 was 30 µM (active). With `CCc1nn(C2CCCCC2)c2cc(C3(C#N)CCC(C(=O)O)CC3)ccc12` (stereo not drawn) the AC50 was 25 µM (active). For `Oc1cc2ccccc2c2ccccc12`, the outcome was “inactive”. With `O=C(O)Cc1cc(I)c(Oc2cc(I)c(O)c(I)c2)c(I)c1` the outcome was “inactive”. In the case of `Cc1cc(CCN2CCN(c3nsc4ccccc34)CC2)cc2c1NC(=O)CC2(C)C`, the AC50 was 17 µM (active). For `NC(=O)N1C(=O)C(C(=O)c2cc(Cl)cs2)c2cc(F)c(Cl)cc21` (stereo not drawn), the AC50 was 17.7 µM (active). In the case of `OC1CCC(C2CCCCC2)CC1` (stereo not drawn), the outcome was “inactive”. In the case of `O=[N+]([O-])c1ccc(O)cc1`, the outcome was “inactive”. For `NC(=O)N(O)[C@@H]1C=C[C@H](Oc2cccc(Oc3ccc(F)cc3)c2)C1`, the AC50 was 32.4 µM (active). In the case of `CN1CCN(c2ccccc2/C=C2\SCCN(c3ccc(Cl)c(Cl)c3)C2=O)CC1`, the outcome was “inactive”. For `CCCCCCCCCCCCN1CCCC1=O`, the AC50 was 34.8 µM (active). For `Nc1cccc2c(N)cccc12`, the outcome was “inactive”. In the case of `CCCOC(=O)c1ccc(O)cc1`, the outcome was “inactive”.
